# Inconclusive results are not listed. Calls of active or inactive are those of the source. Calls come from the whole dose curve; as a rule, active = well fitted inhibition curve with a large enough effect; inconclusive = small, poorly fitted or top-dose-only effect; inactive = flat fitted curve, though single readings scatter.
# Target: Muscarinic acetylcholine receptor M1 (Rattus norvegicus) (UniProt P08482)
# Assay: Counterscreen Concentration-Response Assay for Antagonists of the Neuropeptide S Receptor: Muscarinic Receptor Calcium Signal Transduction.
# Settings: CHO-M1 cells, carbachol-induced calcium fluorescence, FDSS; series mostly up to 20.2 µM
# Description: NIH Chemical Genomics Center [NCGC] NIH Molecular Libraries Probe Production centers Network [MLPCN] MLPCN Grant: X01-DA026210-01 Assay Submitter (PI): Heilig, Markus Alexander NCGC Assay Overview: Neuropeptide S receptor (NPSR), previously known as GPR154, is a recently de-orphanized G protein coupled receptor. Its endogenous ligand is the 20 amino acids peptide Neuropeptide S (NPS). […] NPS and its receptor are found in various tissues. Specifically they are highly expressed in brain areas that have been implicated in modulation of arousal, stress and anxiety. […] This change in intracellular calcium can be detected using a calcium indicator dye on a calcium imaging plate reader system (FDSS). […]
# NCGC Assay Protocol Summary: A Chinese hamster ovary (CHO) cell line stably expressing muscarinic acetylcholine M1 receptor (CHO-M1) was obtained from ATCC and maintained in F-12 Kaighn's media (Invitrogen, Carlsbad, CA, 21127) supplemented with 10 % FBS, 100 units/ml penicillin, 100 ug/ml streptomycin and 250 ug/ml geneticin at 37C, 5% CO2 in a humidified atmosphere. […] The assay was performed on a FDSS-7000 kinetic plate reader in 1536-well format. The maximums of kinetic fluorescence responses were converted into text files using the instrument's software data export utility. […] AC50 values were determined from concentration-response data modeled with the standard Hill equation. […]
compound,measurement,value
O=c1[nH]c(=O)n(CCC2=CCCCC2)c(O)c1C=NC1CCN(Cc2ccccc2)CC1,outcome,inactive

# — PubChem BioAssay AID1492 (National Center for Advancing Translational Sciences (NCATS), 2009)
